The list is not random: actives were taken first. Their share in the collection is about 0.5%.
E coli growth-1: bacterial growth inhibition, counter-screen for AddAB inhibitors | E. coli V3065 growth, OD600 absorbance, 18 h | inhibition, % at 11.9 µM | 330,000 tested, 0.27% active | AID 449728;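 active = inhibition above the campaign's mean inhibition across all tested compounds plus 3 SD, cut at about 9.9% in these data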;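 also: uninfected addAB+ strain grown without phage in ampicillin broth; 0% = DMSO wells and 100% = ciprofloxacin 0.95 µg/ml wells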
E coli growth-2: inhibitors of Escherichia coli growth. OD600, 23 h; stronger effect = lower value. OD600 absorbance (no concentration beside the values). 330,000 tested, 0.21% active;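 active = OD600 absorbance below the run mean of sample wells minus 3.6 SD, in any replicate, cut at about 0.56 in these data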
Tat transport: blocks Tat-dependent protein export in E. coli. 340,000 tested, 0.036% active. AID 488895. inhibition, % at 10 µM. E. coli MC4100 TorA-mCherry Tat export, fluorescence;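 active = mean replicate inhibition at least 50% and at least half of replicates individually reaching 50%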;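 also: exported cargo escapes ClpAP degradation while cytoplasmic cargo is degraded and loses fluorescence; 0% = median of neutral control wells and 100% = median of NaSCN control wells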
AddAB inh: less growth of phage-infected E. coli with AddAB; inhibition, % at 11.9 µM; 330,000 tested, 0.29% active; E. coli expressing H. pylori AddAB, absorbance growth; AID 435030; in the data active = inhibition above about 12%;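 also: 0% = vehicle wells of infected cells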
phage Ecoli inh: E. coli growth loss with phage present | growth absorbance | inhibition, % at 11.9 µM | 360,000 tested, 0.26% active; in the data active = inhibition above about 11%
AddAB confirm: confirmation screen: growth loss of phage-infected E. coli expressing H. pylori AddAB. shares compounds with AddAB inh. E. coli V3065 expressing H. pylori AddAB, T4 phage, OD; T4 phage with gene 2 nonsense mutations. inhibition, % at 11.9 µM. 880 tested, 64% active. AID 488942;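 active = mean inhibition above a set limit taken from the earlier primary screen, cut at about 13% in these data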;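 also: higher means less bacterial growth since AddAB block lets phage replicate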
RecBCD counter: reduces growth of phage-infected RecBCD+ E. coli, AddAB inhibitor counter-screen | shares compounds with AddAB inh | E. coli V66 + mutant T4 phage, OD growth | inhibition, % at 11.9 µM | 880 tested, 73% active | AID 488955;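 active = mean inhibition above the mean of solvent-only control wells plus 3 SD, cut at about 4% in these data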;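 also: optical density read after an 18 h incubation at 37 °C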
Bact viability: counter-screen for AddAB inhibitors: inhibitors of bacterial viability; shares compounds with AddAB inh; absorbance (AddAB counterscreen); inhibition, % at 11.9 µM; 880 tested, 35% active; AID 488956; in the data active = inhibition above about 25%
* = called active by the depositor; ? = inconclusive; · = not tested or not shown.

SMILES | E coli growth-1 | E coli growth-2 | Tat transport | AddAB inh | phage Ecoli inh | AddAB confirm | RecBCD counter | Bact viability
O=[N+]([O-])c1ccc(N/N=C/c2ccc[nH]2)cc1 | 6 | · | 1 | 12* | 6 | 13* | 2 | 5
C#CCOCCOCCOCCNc1nc(N2CCN(C(=O)CCCCCCCCCCNC(=O)C(CCCCN)n3cc(C)nn3)CC2)nc(N2CCN(C(=O)CCCCCCCCCCNC(=O)C(C(C)O)n3cc(C)nn3)CC2)n1 (centres undefined) | · | 0.59 | · | · | · | · | · | ·
CCn1nnc(NC(=O)c2ccc([N+](=O)[O-])o2)n1 | 11* | 0.56 | -11 | 19* | 7 | 61* | 6.5* | 12
CC1OC(OC2C(COC3OC(CO)C(O)C(O)C3O)OC(OC3CC[C@]4(C)C(CC[C@@]5(C)C4CC=C4C6CC(C)(C)CC[C@]6(CO)C(O)C[C@]45C)C3(C)C)C(O)C2O)C(O)C(O)C1O (some centres undefined) | · | 0.69 | · | · | · | · | · | ·
Cc1ccc(C2=NS(=O)(=O)N(C)C(C(=O)NCc3ccco3)=C2)cc1 | 6 | 0.72 | -10 | 26* | 3 | -2 | 1 | -1
COc1ccccc1Nc1nc(Cl)nc(NC(C)(C)C)n1 | 79* | 0.68 | 8 | 96* | 2 | -3 | -2 | -2
CCCn1c(NC(=O)c2cccc(C)c2C)nc2ccccc21 | -4 | 0.67 | 8 | -2 | · | · | · | ·
COc1ccc(-c2cc3ccccc3s2)cc1C1C2C=CCC(C)C2C(=O)N1Cc1ccccc1 (centres undefined) | · | 0.73 | · | · | · | · | · | ·
O=c1c2ccccc2c(C=NNS(=O)(=O)c2ccccc2)c(O)n1-c1ccccn1 | · | 0.71 | · | · | · | · | · | ·
CC(C(=O)NCc1ccc(S(C)(=O)=O)cc1)C1C[C@@]1(C)C(NC(=O)OCc1ccccc1)c1ccccc1 (some centres undefined) | · | 0.71 | · | · | · | · | · | ·
O=c1oc2ccccc2c(NC(c2ccccc2)c2ccccc2)c1[N+](=O)[O-] | 6 | 0.7 | -13 | 39* | 3 | 101* | 5.3* | 12
C=CCSc1nc2sc(C)c(C)c2c(=O)[nH]1 | 8 | 0.71 | -6 | 17* | 2 | -2 | 1 | -2
Cc1nc2c(Br)cc(Br)cc2cc1O | 7 | 0.56* | 3 | 4 | 8 | · | · | ·
C#CCOCCOCCOCCNc1nc(N2CCN(C(=O)C(CCC(=O)O)n3cc(C(N)C(C)CC)nn3)CC2)nc(N2CCN(C(=O)C(CCC(=O)O)n3cc(C(N)C(C)CC)nn3)CC2)n1 (centres undefined) | · | 0.65 | · | · | · | · | · | ·
COc1ccc(S(=O)(=O)N2CCOC2CNC(=O)C(=O)NCCc2ccccc2)cc1C (centres undefined) | 15* | 0.81 | -12 | 43* | 4 | 0 | -1 | -2
CCCC(=O)Nc1ccc(C(=O)N/N=C/c2ccc([N+](=O)[O-])o2)cc1 | 22* | · | -21 | 18* | 10 | 100* | 12* | 28*
CCCCNC1=CC(=O)C(NCCCC)=CC1=O | · | 0.69 | 9 | · | 4 | · | · | ·
O=c1c2ccccc2[nH]c2ccccc12 | 5 | 0.57 | -8 | 14* | 9 | 6 | 4.8* | 3
CCn1cc(C(=O)O)c(=O)c2cc(F)c(N3CCNCC3)cc21 | 99* | · | 94* | 99* | · | 103* | 102* | 103*
CC(=O)c1cc(F)c(N2CCN(C(=O)c3ccco3)CC2)cc1C | 2 | 0.74 | -4 | 2 | 0 | · | · | ·
CCCCOc1ccc(Cc2cnc(N)nc2N)cc1 | 12* | 0.34* | -16 | 14* | 10 | 13* | 9.2* | 7
CCn1cc(C(=O)NN)c(=O)c2cc(F)c(N3CCOCC3)cc21 | 2 | 0.67 | 8 | -2 | 2 | · | · | ·
CCCCOc1ccc(C(=O)NNC(=S)NC(=O)CC)cc1 | -5 | 0.56 | 1 | -7 | · | · | · | ·
C(=Cc1sc(Nc2ccccc2)n[n+]1-c1ccccc1)c1ccccc1 | · | 0.62 | · | · | · | · | · | ·
COc1ccc(/C=C2\SC(=S)N(CCCC(=O)NNC(=O)c3ccccc3O)C2=O)cc1 | 0 | · | 3 | 5 | 6 | · | · | ·
SMILES | E coli growth-1 | E coli growth-2 | Tat transport | AddAB inh | phage Ecoli inh | AddAB confirm | RecBCD counter | Bact viability
Nc1ccc2ncccc2c1N | -5 | 0.66 | 4 | -2 | 2 | · | · | ·
O=Cc1ccc(OCc2cccc(C(F)(F)F)c2)cc1O | 12* | 0.61 | -4 | 13* | 10 | 8 | 9.5* | 6
CC(=O)c1c(C)n([O-])c2ccc(C)cc2[n+]1=O | 24* | 0.43* | 13 | 23* | 6 | 68* | 8.3* | 53*
Nc1c(Cl)ncnc1N/N=C/c1ccnc2ccccc12 | -1 | · | -3 | 3 | 3 | · | · | ·
CCCC(=O)NC(Nc1ccc(S(=O)(=O)Nc2cc(C)on2)cc1)(C(=O)OCC)C(F)(F)F (centres undefined) | 0 | 0.71 | -6 | 2 | 4 | · | · | ·
CSc1nc(N)nc2c1ncn2CC(=O)Nc1ccc(C)c(C)c1 | 12* | 0.63 | 15 | 15* | 9 | 13* | 11* | 7
O=C(NC(=S)NNC(=O)c1ccccc1O)c1ccccc1 | 10* | 0.58 | ? | 13* | 10 | 10 | 17* | 15
Cc1ccc(C(c2cc(Cl)c3cccnc3c2O)N2CCN(C)CC2)cc1 (centres undefined) | 20* | · | -2 | 19* | · | 9 | 9.4* | 2
C=CCNC(=S)NNC(=O)c1ccc(OCCC)cc1 | 0 | 0.71 | -5 | -2 | 1 | · | · | ·
CN1CCCCCC1=Nc1ccc([N+](=O)[O-])cc1 | 1 | 0.67 | -3 | 3 | 4 | · | · | ·
C=CCn1c(O)c(N=Nc2ccccc2O)c2ccccc21 | 11* | 0.62 | 2 | 18* | 7 | 81* | 4.6* | 19
COc1ccc(NC(=O)N(C)CC2Oc3ccc(NC(=O)CCC(F)(F)F)cc3C(=O)N(C(C)CO)CC2C)cc1 (centres undefined) | · | 0.71 | · | · | · | · | · | ·
CCOC(=O)NC(=O)C(C#N)=CNc1sccc1C(=O)OC | · | 0.71 | · | · | · | · | · | ·
O=C(Nc1ccc(Cl)c(Cl)c1)Nc1ccon1 | 1 | 0.54* | 2 | -1 | 5 | · | · | ·
COc1cc(-c2noc(C)c2C=Cc2cccc([N+](=O)[O-])c2)cc(OC)c1OC | · | 0.73 | · | · | · | · | · | ·
COc1cccc(-n2nnc3c(=O)n(CC=Cc4ccccc4)cnc32)c1 | · | 0.71 | · | · | · | · | · | ·

Compound activity: PubChem BioAssay, several laboratories
